PLK1 PBD block: inhibitors of human PLK1 polo-box domain binding; P53350; Plk1 PBD binding of FITC phosphopeptide, fluorescence polarization; Potency, µM, inactives show max response, negative = inhibition, actives largely listed as inhibitors; 2.8% of 360,000 active; AID 720504; note: potency is the fitted concentration of half-maximal effect; series mostly up to about 57 µM; % is set by controls: 0 for no effect and ±100 for the full control effect; nearly all actives have a fitted effect of over 65% in size
FEN1 inh: inhibitors of human flap endonuclease 1 | P39748 | Potency, µM (top dose mostly 114 µM), for the others: at the highest dose activity change, negative = inhibition, usual class: inhibitors | Recombinant FEN1 flap cleavage, fluorescence, 15 min | AID 588795 | 0.35% of 390,000 active; note: potency is the fitted concentration of half-maximal effect; % is set by controls: 0 for no effect and ±100 for the full control effect; nearly all actives have a fitted effect of over 65% in size
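FEN1 at 10 nM preincubated with compounds 15 min at room temperature, then flap DNA substrate added at 50 nM final. Signal read at 0 and 15 min; concentration-response fitted with four-parameter Hill equation.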
PI5P4Ka inh: PI5P4K alpha (human) kinase inhibition; PI5P4Kalpha enzyme, ADP-Glo luminescence, 60 min; active compounds read low; max response, %; 1.2% of 330,000 active; AID 652105; active = max response of -50% or lower; inconclusive = between -30% and -50%; inactive = -30% or higher; note: value at the top dose of about 77 µM; % is set by controls: 0 for no effect and ±100 for the full control effect
Target sequence (P48426 whole entry, looked up): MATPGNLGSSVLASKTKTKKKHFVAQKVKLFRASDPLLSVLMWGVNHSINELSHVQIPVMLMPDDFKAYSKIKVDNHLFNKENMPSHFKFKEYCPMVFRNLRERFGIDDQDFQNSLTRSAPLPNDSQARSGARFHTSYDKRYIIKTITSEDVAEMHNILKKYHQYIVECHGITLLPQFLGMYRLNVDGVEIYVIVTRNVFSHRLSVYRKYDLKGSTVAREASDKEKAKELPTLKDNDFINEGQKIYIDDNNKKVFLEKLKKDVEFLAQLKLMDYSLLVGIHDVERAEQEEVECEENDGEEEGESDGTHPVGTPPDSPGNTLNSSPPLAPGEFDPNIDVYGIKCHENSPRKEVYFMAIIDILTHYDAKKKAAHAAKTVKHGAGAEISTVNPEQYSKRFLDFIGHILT
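Luminescence from ADP-Glo served as readout of PI5P4Kalpha activity in a qHTS format. Reaction: enzyme, substrate, compound, ATP at 5 microM final, 60 min at RT.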
WRN inhibitor: blocks human WRN helicase; Q14191; WRN helicase unwinding, fluorescent forked duplex, kinetic; 0.46% of 360,000 active; Potency, µM (highest dose often 114 µM), without a hit: at the top dose activity change, negative = inhibition, actives largely listed as inhibitors; note: potency is the fitted concentration of half-maximal effect; % is set by controls: 0 for no effect and ±100 for the full control effect; nearly all actives have a fitted effect of over 55% in size
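Kinetic red-fluorescence monitoring (525/598 nm) tracks WRN helicase activity after 100 nM fluorophore-quencher forked duplex and 2 mM ATP are added to 20 nM enzyme pretreated 15 min at room temperature with compound.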
VDR inhibitor: blocks the human vitamin D receptor | Potency, µM, for inactives: max response, negative = inhibition, most hits filed as inhibitors | VDR-SRC2-3 peptide fluorescence polarization, 2 h | P11473 | 0.93% of 400,000 active; note: potency is the fitted concentration of half-maximal effect; % is set by controls: 0 for no effect and ±100 for the full control effect
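Compounds are added to VDR with labelled SRC2-3 coactivator peptide and held 2 h at room temperature. Inhibition of the VDR–peptide interaction is then read as a change in fluorescence polarization.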
TCR act: T cell receptor activation. primary human leukocytes, anti-CD3, IL-2 HTRF, 48 h. AID 504894. Potency, µM (highest dose often 9.22 µM), for inactives: at the top dose activation of IL-2 secretion, usual class: activators. 330,000 tested, under 10 active; note: % of control where 0% means no effect
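IL-2 release read by HTRF sandwich (Eu cryptate donor, d2 acceptor, 665 nm emission) after 48 hr exposure of primary human leukocytes to compound together with anti-CD3 beads in the absence of co-stimulatory signals.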
Numbers without * were called inactive; ? = inconclusive; . = not tested or not shown; ! = a repeat was not active; [ ] = dose if it differs, or a comment. An excerpt weighted towards active compounds, which were near 3.7% of everything screened. Unless noted, calls come from the whole dose curve; as a rule, active = well fitted curve in the direction sought with a large enough effect; inconclusive = small, poorly fitted or top-dose-only effect, or another doubt; inactive = no such curve, though single readings can be large; an effect the other way counts as inactive or inconclusive.

SMILES	PLK1 PBD block	FEN1 inh	PI5P4Ka inh	WRN inhibitor	VDR inhibitor	TCR act
O=C(SCc1c(O)c2ccccc2oc1=O)c1ccccc1	13.4µM*	.	-27.2	-1.2%	.	.
COc1ccc(NC(=O)CN(C)CC(=O)Nc2cccc(F)c2)cc1S(=O)(=O)N1CCCCC1	2.5%	10.7%	-3.7	50.1µM*	9.9%	2.9%
CC1(C)Cc2c(C#N)c(OCC(=O)c3ccc(Cl)cc3)nc(-c3ccoc3)c2CO1	-21.0%	0.4%	3.5	-4.7%	33.2%	-0.2%
NC(=S)N=Nc1ccc(NN=C(N)N)cc1	3.77µM*	50.1µM*	-84.1*	?	17.8µM*	7.8%
Cc1ccc(NC(=O)c2sc3nc(N4CCOCC4)c4c(c3c2N)CCCC4)cc1	?	.	-24.7	10.2%	.	.
CCCOC(=O)c1ccc(NC(=O)C2CCCO2)cc1 (centres undefined)	-8.8%	-7.5%	5.3	-0.3%	1.9%	-0.3%
Cc1ccc(S(=O)(=O)N2[C@@H](c3cccc(Cl)c3)C(C(=O)O)=CC[C@H]2c2ccc(C(C)C)cc2)cc1	21.2µM*	-8.6%	-23.7	-3.8%[11.6 µM]	-20.5%	8.9%
COc1ccc(C=C2SC(=S)N(CCCN3CCOCC3)C2=O)c(OC)c1	7.3%	.	-13.0	0.7%	.	.
O=C(CNC(=O)c1ccc(N2C(=O)c3ccccc3C2=O)cc1)OCC(=O)c1ccccc1	23.8µM*	2.0%	-18.3	5.0%	-9.1%	-4.9%[46.1 µM]
CCOCc1nnc(NC(=O)c2cc(C(=O)OC)cc([N+](=O)[O-])c2)s1	26.7µM*	-2.1%	-25.3	-20.9%	-5.0%	3.6%
O=C(NC1CCCCC1)Oc1ccccc1	-3.7%	7.4%	3.6	-23.6%	-8.7%	-3.0%
Cc1ccc(NC(=O)Cn2c(=O)ccc3cc(S(=O)(=O)N4CCC(C)CC4)ccc32)c(C)c1	.	4.5%	.	.	2.3%	.
COc1cccc(C(=O)Nc2c(C(=O)N3CCN(c4ccc(F)cc4)CC3)oc3ccccc23)c1	.	1.3%	.	.	0.6%	.
Cc1ccccc1-c1n[nH]c(=S)n1/N=C/C=C/c1ccco1	?	15.8µM*	-83.8*	?	70.8µM*	-3.0%
COc1ccc(NS(=O)(=O)c2cc(NC(=O)c3ccccn3)ccc2OC)cc1Br	3.5%	16.3%	-2.1	6.3%	13.2%	1.9%
OC(CCN1CCCCC1)(c1ccccc1)C1CC2C=CC1C2 (centres undefined)	.	31.3%[57.1 µM]	.	.	-7.6%	.
Cc1ccc2oc(=O)c3cnn(CC(=O)N(C)c4ccc(F)cc4)c3c2c1	.	-0.9%	.	.	-10.6%	.
CN1CCC(=NNC(=O)C(=O)Nc2cccc(Br)c2)CC1	11.9µM*	-0.9%	-20.6	0.7%	70.8µM*	-3.9%
Cc1ccc2c(c1)C(=C(C#N)C#N)C(=O)N2CCN1CCOCC1	11.9µM*	14.2%	-1.6	7.7%	79.4µM*	1.3%
CCCN1CCN(C(=O)Cn2ncc3c4ccccc4n(Cc4cccc(Cl)c4)c3c2=O)CC1	.	-7.4%	.	.	15.9%	.
CCCNC(=O)NS(=O)(=O)c1ccc(Cl)cc1	2.0%	35.2%	-2.5	-0.5%	7.3%	-1.9%
O=C1NC2(CCCCCC2)C(=O)N1Cc1cccc([N+](=O)[O-])c1	26.7µM*	14.3%	-22.5	-20.6%	?	1.9%
Cc1ccc(S(=O)(=O)N2[C@@H](c3ccccc3)C(C(=O)O)=CC[C@H]2c2ccc(Cl)cc2)cc1	23.8µM*	-4.6%	0.0	-4.5%	?	2.4%
CN1CCN(c2ncnc3ccc(-c4ccoc4)cc23)CC1	.	.	.	.	44.7µM*	.
CCOC(=O)c1c(NC(=O)c2cccs2)sc(C(=O)N(C)C)c1C	23.8µM*	-12.4%	-5.1	-2.3%	?	-2.9%
SMILES	PLK1 PBD block	FEN1 inh	PI5P4Ka inh	WRN inhibitor	VDR inhibitor	TCR act
O=C(CSCc1cc(=O)c2cc(F)ccc2[nH]1)Nc1ccccc1Cl	.	-0.5%	.	.	16.2%	.
COc1ccc(NC(=O)Cc2ccccc2F)cc1S(=O)(=O)N1CCCCC1	-0.1%	4.4%	0.8	7.8%	-5.0%	-3.7%
O=C(NCC(=O)N1CCCCCC1)c1ccc(Cl)cc1	6.7µM*	7.5%	-19.1	-2.4%	?	2.1%
N#CCC(=O)Nc1ccc(C(=O)OCC(=O)NC(=O)NCc2ccco2)cc1	4.0%	2.8%	-54.9*	-35.8%	-12.5%	-0.4%[46.1 µM]
CCSc1ncc(Cl)c(C(=O)Nc2sc3c(c2C(=O)NCCOC)CCCC3)n1	.	-7.9%	.	.	.	.
Cc1ccsc1C=Nc1ccc(O)cc1	?	-16.5%	-51.0*	35.5µM*	?	-1.7%
O=c1cc(-c2cccnc2)oc2c1ccc1ccccc12	-4.4%	39.8µM*	-3.2	-1.4%[11.6 µM]	7.1%	6.4%
COc1ccc(C(=O)/C=C/c2ccc3c(c2)OCCO3)cc1	4.3%	1.1%	-0.7	-4.5%	-27.4%	10.7%
O=C(Nc1ccc(C(=O)Nc2ccc(C(=O)Nc3ccc(S(=O)(=O)O)c4cc(S(=O)(=O)O)cc(S(=O)(=O)O)c34)cc2)cc1)Nc1ccc(C(=O)Nc2ccc(C(=O)Nc3ccc(S(=O)(=O)O)c4cc(S(=O)(=O)O)cc(S(=O)(=O)O)c34)cc2)cc1	.	.	.	.	5.62µM*	.
COc1ccccc1-c1ccc2ncnc(N3CCNCC3)c2c1	.	.	.	.	-21.8%	.
CCc1ccc(S(=O)(=O)c2nnn3c2nc(Nc2cc(OC)cc(OC)c2)c2cc(Cl)ccc23)cc1	.	-0.5%	.	.	4.8%	.
Cn1c(COc2cccc3cccnc23)nnc1SCC(=O)O	26.7µM*	5.4%	-7.3	3.8%	-16.6%	-10.3%
O=C(CSc1ccc(Br)cc1)Nc1cccc(S(=O)(=O)N2CCOCC2)c1	5.97µM*	-11.5%	-5.7	-20.1%	?	1.6%
C=CS(=O)(=O)c1ccc(Oc2ccc(S(=O)(=O)C=C)cc2)cc1	23.8µM*	-11.1%	-6.6	?	44.7µM*	-4.0%[46.1 µM]

From PubChem
